Only some compounds are listed: those with a hit (about 3.2% of all), similar ones and a draw of the others.
Tau fibril FP: inhibitors of human tau fibril formation; P10636; K18 P301L tau heparin fibrillization, Alexa594 FP, 6 h; Potency, µM (top dose mostly 57.7 µM), without a hit: top-dose activity, negative = inhibition, actives largely listed as inhibitors; hit rate 0.39% among 280,000; also: nearly all actives have a fitted effect of over 55% in size
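FP of Alexa 594-tau after heparin (20 uM) induction. Substrate: human K18 P301L, 15 uM unlabeled, 0.24 uM labeled. Buffer 100 mM sodium acetate pH 7. 6 hr, 37 C.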
GoLoco inh red: inhibitors of human Gai1-RGS12 GoLoco interaction (red fluorophore); P63096; Gai1:RGS12 GoLoco peptide FP, rhodamine, 10 min; hit rate 0.44% among 230,000; Potency, µM (doses to about 61.6 µM), inactives show at the top dose activity, negative = inhibition, hits mostly inhibitors; active = well fitted inhibition curve with a large enough effect, not every such curve was filed as active; inactive = no such curve, though single readings can be large or run the other way; also: nearly all actives have a fitted effect of over 30% in size
TRb SRC2 PPI: TRbeta-SRC2 interaction inhibition | P10828 | TRbeta-SRC2 peptide binding, fluorescence polarization; receptor liganded with 1 µM T3 | Potency, µM (highest dose often 106 µM), without a hit: at the highest dose activity change, negative = inhibition, actives largely listed as inhibitors | hit rate 0.065% among 280,000;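 also: plate controls were bound peptide for no effect and peptide without receptor for full effect; nearly all actives have a fitted effect of over 50% in size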
Target sequence (P10828 whole entry, looked up): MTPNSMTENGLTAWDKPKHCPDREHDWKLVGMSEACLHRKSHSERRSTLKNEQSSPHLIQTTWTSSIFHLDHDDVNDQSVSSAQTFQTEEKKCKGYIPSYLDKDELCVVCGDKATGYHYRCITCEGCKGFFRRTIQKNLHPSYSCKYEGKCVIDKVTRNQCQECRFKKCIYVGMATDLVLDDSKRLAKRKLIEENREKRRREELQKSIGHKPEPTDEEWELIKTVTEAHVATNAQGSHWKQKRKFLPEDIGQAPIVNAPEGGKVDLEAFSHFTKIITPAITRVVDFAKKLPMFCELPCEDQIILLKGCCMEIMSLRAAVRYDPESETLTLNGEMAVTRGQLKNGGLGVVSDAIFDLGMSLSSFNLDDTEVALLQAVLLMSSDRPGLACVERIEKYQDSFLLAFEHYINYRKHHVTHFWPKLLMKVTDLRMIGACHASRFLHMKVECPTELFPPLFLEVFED
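TRb LBD 0.6 uM + Texas Red SRC2 peptide 20 nM, 1 uM T3, Tris buffer w/ 5% DMSO; compound pinned, 5 h RT; FP read ex 555/em 632; normalized to unbound and bound controls.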
Tau fluor cs: counter-screen for tau fibril formation inhibitors; AID 1463; hit rate 0.93% among 280,000; tau K18 P301L Alexa594 fluorescence, heparin fibrillization; Potency, µM (doses to about 57.7 µM), without a hit: top-dose activity change, negative = decrease; also: nearly all actives have a fitted effect of over 55% in size
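Human tau K18 P301L (15 uM unlabeled, 0.24 uM Alexa 594-labeled) in 100 mM sodium acetate pH 7 with 20 uM heparin, 6 hr at 37 C. ThT 30 uM added, 1 hr ambient; Alexa 594 FP and total fluorescence read at 555/632 nm.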
Tau fibril ThT: inhibitors of human tau fibril formation, thioflavin T binding; P10636; recombinant tau K18 P301L (four-repeat tau fragment), heparin-induced fibrillization, ThT fluorescence; Potency, µM (titrated, usually from 57.4 µM), without a hit: at the top dose activity, negative = inhibition, actives largely listed as inhibitors; hit rate 2.1% among 270,000; also: nearly all actives have a fitted effect of over 55% in size
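Aggregation was driven by heparin (20 uM final) acting on recombinant tau […] bearing P301L in 100 mM sodium acetate pH 7; fibrils were detected with Thioflavin T.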
TexasRed fluor: Texas Red fluorescence interference in TRb-SRC2 counter-screen | TRb/SRC2 Texas Red total fluorescence interference | Potency, µM (titrated, usually from 106 µM), for inactives: at the highest dose fluorescence change, negative = quenching | hit rate 0.29% among 280,000 | AID 1479; active = well fitted curve in either direction with a large enough effect; inconclusive = small, poorly fitted or top-dose-only effect
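Human TRβ ligand-binding domain (0.6 uM) and Texas Red SRC2 peptide (20 nM) in Tris buffer with 1 uM T3 and 5% DMSO were incubated with pinned compound for 5 hr at ambient temperature. Total fluorescence was computed as S + 2P (555/632 nm).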
* hit, by the source's call; u = inconclusive; x = no result given; [ ] = dose if it differs, or a comment. Unless noted, calls follow the shape of the dose curve; as a rule, active = well fitted curve in the direction sought with a large enough effect; inconclusive = small, poorly fitted or top-dose-only effect, or another doubt; inactive = no such curve, though single readings can be large; an effect the other way counts as inactive or inconclusive. Unless noted, % is scaled to controls: 0 for no effect and ±100 for the full control effect; potency is read from the fitted curve at half-maximal effect.

SMILES | Tau fibril FP | GoLoco inh red | TRb SRC2 PPI | Tau fluor cs | Tau fibril ThT | TexasRed fluor
O=C1C2C(C(=O)N1/N=C/c1cc(Br)cc([N+](=O)[O-])c1O)C1C=CC2C12CC2 (configuration not stated) | -1.2% | 4.2% | 7.8% | -18.0% | 7.94µM* | -0.8%
Cc1ccc(Nc2nc(CSc3nnnn3C)cs2)cc1 | 4.1% | 0.9% | -11.6% | u | u | 1.3%
COc1cc(/C=N/NC(=O)c2sc(N)c(C#N)c2C)cc(Br)c1O | 14.0% | 16.4% | 11.9% | u | 4.47µM* | u
O=[N+]([O-])c1cc(Br)cc(/C=N/n2cnnc2)c1O | 8.0% | 12.3% | -3.0% | -1.8% | 8.91µM* | 0.1%
CCc1ccc2nc(N(CCN(CC)CC)C(=O)c3cccs3)sc2c1 | -14.8% | x | -1.9% | -27.1% | -7.5% | -0.6%
CCOC(=O)C1=C(C)N=c2s/c(=C/c3ccco3)c(=O)n2C1c1cccc(OC)c1 (configuration not stated) | u | 220.6% | -2.7% | -22.9% | 14.1µM* | -4.1%
O=C(O)c1ccc(S(=O)(=O)N=Nc2c(O)[nH]c3ccccc23)cc1 | x | -7.9%[14.2 µM] | x | x | x | x
CCCN1C(=O)C2(c3ccccc31)c1c(oc3ccc(F)cc3c1=O)C(=O)N2CCCOC(C)C (configuration not stated) | -9.6% | x | u | -22.7% | -17.0% | 3.55µM*[quencher]
CCN1C(=O)[C@H]2[C@@H]3[C@H](O)C=CC(=O)[C@H]3CC[C@H]2C1=O | -6.6%[11.6 µM] | x | -2.0%[11.2 µM] | -12.3%[11.6 µM] | -12.1%[11.5 µM] | -4.6%[11.2 µM]
COc1ccc([N+](=O)[O-])cc1NC(=S)NC(C)=O | 1.0% | -1.8% | -4.5% | 3.9% | -3.8% | -2.5%
CCOc1ccc(NC(=O)Cn2c(=O)n(Cc3nc(-c4ccccc4)no3)c(=O)c3cc4c(cc32)OCO4)cc1 | u | x | -6.1% | -29.6% | 2.9% | -0.2%
Cc1cc(C)c2c(=O)n(CC(=O)NCCCN3CCOCC3)sc2n1 | 15.8µM* | 31.6µM* | -3.8% | -20.8% | 10µM* | 2.7%
COc1cc2oc(=O)cc(-c3ccc(-c4ccc(NC(C)=O)cc4)cc3)c2c(OC)c1OC | u | -29.8% | 0.5% | u | -18.5% | 1.4%
C=CCSc1nc2ccccc2n1C(=O)/C=C/c1ccc(OC)c(OC)c1 | u | 0.7% | -14.5%[53 µM] | -19.5% | 14.1µM* | 3.9%[53 µM]
Oc1ccc(/C=C/c2cc(O)cc(O)c2)cc1 | u | 11.0% | 2.5% | u | 10µM* | u
CCOc1cc(/C=C/c2cc(C(F)(F)F)[nH]c(=O)n2)ccc1O | -7.9% | 33.8% | -1.2% | -15.5% | 14.1µM* | -3.3%
CCCCOc1ccc(-c2c(C#N)c(N)nc(SCC(N)=O)c2C#N)cc1 | 22.4µM* | 20.5% | 1.4% | u | -11.3% | 1.4%
O=c1[nH]sc2ccccc12 | 25.1µM* | -34.3% | 2.4%[201 µM] | -14.5% | 11.2µM* | -3.2%[201 µM]
CCOc1ccccc1-c1nnc2n1N=C(c1ccc(OC)cc1)CS2 | x | x | 4.8% | x | x | -2.9%
NNC(=O)COc1cccc(C(F)(F)F)c1 | -0.3% | -1.4% | -1.9% | -11.4% | -15.5% | -3.0%
COc1ccc(CC(=O)Nc2ccc(S(=O)(=O)N(C)C)cc2)cc1OC | -5.0% | 14.7% | -5.3% | -3.1% | -2.0% | 1.0%

Source: PubChem (National Center for Advancing Translational Sciences (NCATS))
